# Laboratory results as given in the supplement of paper PMC6555819.
# Tests used:
# Assay in all cases: PBM binding z-score (relative to random genomic background probes); higher = stronger binding; sequences stand for … in GC…GCGATTGACAGCGTAGAATGAAGG
# [1] = system: RARb homodimer (NR concentration 270 nM)
# Method in brief: (§1)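 The probes on custom Agilent 4×180K protein-binding microarrays were double-stranded, with 34-nt variable regions bearing direct-repeat seeds, single-nucleotide variants, half-site ablations and random human genomic background sequences. Incubation lasted 1 h with ligand-free nuclear receptor dimers in PBS pH 7.4, 2% milk, 0.02% Triton X-100, 1 mM DTT, 0.2 mg/mL BSA and 0.4 mg/ml salmon testes DNA. Antibodies against each partner (one per run) detected bound dimers, and fluorescence scans were regression-normalized. Binding z-scores take the random background probes as reference.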
# [2] = system: RARg:RXRa (NR concentration 270 nM, RXRa partner concentration 90 nM)
# Method in brief: as §1
# [3] = system: RARg homodimer (NR concentration 270 nM)
# Method in brief: as §1
# [4] = system: RXRa DBDmut IVT, anti-RXR (DBD mutation: RXRa K156A/R161A, NR concentration 90 nM)
# Method in brief: as §1
# [5] = system: RXRa homodimer (NR concentration 180 nM)
# Method in brief: as §1
# [6] = system: THRa:RXRa (NR concentration 90 nM, RXRa partner concentration 90 nM)
# Method in brief: as §1
# [7] = system: THRa homodimer (NR concentration 90 nM)
# Method in brief: as §1
# [8] = system: VDR homodimer (NR concentration 270 nM)
# Method in brief: as §1
Sequence,PBM binding z-score [1],PBM binding z-score [2],PBM binding z-score [3],PBM binding z-score [4],PBM binding z-score [5],PBM binding z-score [6],PBM binding z-score [7],PBM binding z-score [8]
TCTGCTAGGTCACTTGGTCAGCTAACGAGCTGCC,3.07,4.03,4.52,1.54,2.41,2.58,0.574,0.129
CCGACTGGAGCAAGGTTACCATAACGCACAGCCA,1.15,0.461,0.534,0.587,0.971,1.16,0.379,0.142
CAGCCTAGGTCAAGGCCAGTATAGGAGGAACGTT,3.01,4.16,4.9,0.701,2.75,2.75,0.86,0.353
ATCAAAAGGTCGACGAGGTGAGTATACACCGTTT,3.3,4.4,4.08,1.52,4.69,3.9,1.05,0.947
GGAACGAGGGCAAAGTCGATAGCATCTGTCGACG,0.649,0.932,0.988,2.53,0.723,0.62,-0.445,1.19
ATATGTCGGTTAGCTGGGGTCATTCAGACTAGGC,3.58,3.65,2.68,1.59,5.28,4.56,3.31,4.56
CCTAGTTAGTCAGGAGGTCACACACCGGATATGA,4.28,4.25,3.72,1.38,4.86,3.74,2.73,3.01
GGAACGAGGGCATTCGAGTTGAAAGCATGGCGAT,0.677,1.02,1.19,3.05,1.12,3.9,-0.523,3.1
CCTTACGGGTCACGAGGTTATAACACGACGAGCG,3.99,6.07,5.32,1.5,6.99,3.79,0.991,1.63
ACAGACAGGTGAGTGACGGTAACTCAGCTGGACG,-0.222,0.269,0.362,-0.203,0.416,-0.128,-0.727,-0.577
AGAATGAGGTTATACGTAGATAAGGGAAGAAAGT,0.654,1.77,1.26,1.23,2.29,2.11,0.472,0.781
CCGACTGGGGCAGAAAGGTTACCATGCCATCCGG,2.33,1.54,1.08,-1.07,1.72,1.05,-0.541,-0.201
CCGACTGGGGCAGAAAGGTTACGATACCATCCGG,2.38,1.96,1.37,-0.562,2.09,1.15,-0.229,-0.0227
ACTATTAGTTGAGACGCGGGCAACCGATAGGTTG,-0.0528,0.00918,0.268,0.153,-0.256,-0.0691,-0.769,0.135
CCGACTGGGGCAGAAAGGTTACCAGACCATCCGG,2.18,1.75,1.28,-0.651,1.71,0.99,-0.742,-0.568
CCTACTGGGCCAAGGTCATTGAACAGTCAAAGCA,3.4,3.82,3.72,0.677,3.68,3.5,2.14,2.77
ACTAGCAGGCCAAGTTGGGGTCACTCAAACAAAG,3.81,4.97,3.25,0.825,5.2,4.16,2.89,3.34
GATACAGGGTCACCTAGAGGCCAGAGTATGGAAA,3.89,7.38,5.66,2.02,6.04,3.91,1.32,1.97
TCGAGTAGGTTAGGGGCATTAAGAATGGCGTCGA,0.787,0.329,0.269,0.304,0.639,0.955,0.048,0.785
GATACAGGGTCAGCTAGAGGCCAGAGAATGGAAA,3.39,6.83,5.12,1.73,4.78,3.35,0.483,0.71
CAGGCTAGGTCAGGGCCAGTATAGGAGGAACGTT,2.77,3.07,4.16,-0.54,1.45,1.95,0.49,0.035
CCTGCTAGGTCATGGTCAGCAAATCTACAGTATG,2.81,4.02,4.6,1.74,2.84,3.09,1.37,0.339
ACTATTAGTTGAGACGAGGGCAACCGATAGGTTG,1.2,0.833,0.861,0.5,0.75,2.7,0.226,0.728
TCGAGTAGGTTACCAATGAGGCATTCAGCTTTCT,-0.0486,0.457,0.0733,0.229,0.47,-0.137,-0.781,-1.08
TCTCGGCGGACACGAAGGTCAGAGCTTTCCAGAG,2.83,2.03,2.17,0.141,1.28,1.16,-0.151,0.187
CTACCAAGGTGCACAAGGTCGTTGATTACTATTC,1.71,1.29,0.782,1.8,1.42,2.14,1.21,2.73

Sequence,PBM binding z-score [1],PBM binding z-score [2],PBM binding z-score [3],PBM binding z-score [4],PBM binding z-score [5],PBM binding z-score [6],PBM binding z-score [7],PBM binding z-score [8]
AGAACGAGGGCACGCTGAGTTGAAAGCAGAGTAG,1.16,2.34,2.15,2,1.46,2.13,-0.233,0.663
CCTTACGGGTCAAGGTTATAACACGGGTGGTACG,3.35,5.02,4.89,1.1,5.42,3.06,0.539,1.41
ACTTACGGGTCAACGAGGTTGTAGCACGCGTATA,3.03,5.34,4.57,2.44,5.59,3.38,0.417,2.86
GCTTGTAGATCAAGGTTTAGAAAGACTAAGCTAA,-0.764,-0.251,-0.299,-0.0471,-0.469,-0.36,-0.736,-0.186
TCAGACAGGTGCAGGTAACTCAGGTACGCAGTCG,-0.182,-0.0126,-0.0497,0.956,0.745,0.824,0.0725,0.478
CAAACTAGGTCACGAAAGGTCCAAGTCGAATGAC,3.73,5.23,5.73,1.55,4.45,3.87,1.39,1.55
TCTTGTAGATCAAAGTTTAAGAAAGCCGAAGCCT,0.469,0.16,0.307,1.22,0.561,0.0453,-0.571,-0.214
TCTATTAGTTGAAGGGCAACCAACGAGTCCGTTT,1.4,0.447,0.495,1.46,0.529,0.101,0.123,0.984
TAGCCTAGGTCAGATCGAGCCAGTATACGCTATA,1.71,2.36,3.3,-0.301,1.23,1.61,-0.233,-0.594
CGAACTAGGTCATTTACAGGACAGTGAATAGTAA,2.66,4.82,4.09,2.58,2.38,2.89,0.896,1.75
TAGCCTAGGTCAGATCGGGCCGGTATACGCTATA,1.98,2.67,3.43,-0.551,0.992,3.11,0.09,-0.328
ATATGTAGGTTACATCCGGGTCACTCAGGCTATG,3.14,3.8,2.2,0.745,3.03,3.94,2.97,2.29
CGTCCGAGGTCAGAGAGGTCAGTGAATGCCGAGT,5.44,6.94,7.68,3.68,6.87,4.59,3,6.58
CACCCTAGGTCAGGGCCAGTATAGGAGGAACGTT,2.67,3.33,3.69,-0.329,1.99,2.23,0.911,-0.219
GGAACGAGGGCAAAGTTTATAGCATCTGTCGACG,1.8,2.31,2.04,2.61,2.22,1.63,-0.279,2.22
ATATGTAGGTTACATCAGGGTCATTCAGGCTATG,3.47,4.16,2.29,1.46,4.28,4.05,2.29,3.17
CGTCCAATGTCAAAGGTCAGTGAAGAGATGACGG,4.3,5.61,5.43,1.04,6.57,2.97,0.388,1.07
TCTATTAGTTGATTAGGGCAACAGAAACAGCGGA,0.664,0.691,0.686,0.926,0.691,0.607,0.289,0.253
TCTAGTTGGTCAACGGTCACACACTCGAAATGCG,2.49,1.51,2.16,1.24,1.23,0.548,0.185,0.188
TCATATAGGTAAACAGGTGAAACTCCGTAAGTTA,0.92,0.806,0.575,1.37,1.47,0.984,0.268,0.307
GCGACTGGGCCAAAGCAGGTTACCATAAGGTTGG,0.333,-0.0916,-0.132,-0.818,-0.0243,1.82,-0.598,-0.503
GCTAATTGGTCAGTAAAAGGTCACACACCGGTCG,5.34,5.37,4.52,0.816,5.27,3.88,2.1,2.14
ATCGAAAGGTCGGGGTGAGTATAGAGAAAGGGAA,2.88,3.7,3.63,1.78,3.77,3.06,1.35,1.52
TCGTATAGGTAATACAGGTGAAAGTCGGCATCTA,0.603,0.62,0.295,1.08,0.949,1.15,0.259,0.57
ACTATTAGTTGACTTAGGGCAGCCGATACGACGC,0.54,0.527,0.729,0.712,0.378,0.635,0.246,0.0585
CGTCCAAGGTCATAGCAGGTCAGTGAAGACAGAT,4.65,6.19,6.53,3.91,5.72,4.99,2.79,3.76
